This note sets out measurements from ChEMBL document CHEMBL1961873, “Compounds: GSK PKIS; Assays: Nanosyn kinase panel” (2012).

The target of experiment [1] is Sphingosine kinase 1 (Homo sapiens) (UniProt Q9NYA1). The conditions noted are these: at 1 µM.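 Note: mean SPHK1 inhibition value reported from the GSK PKIS kinase panel screen.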
Experiment [2] addresses T1, Sphingosine kinase 2 (Homo sapiens) (UniProt Q9NRA0).
T1 sequence (whole entry): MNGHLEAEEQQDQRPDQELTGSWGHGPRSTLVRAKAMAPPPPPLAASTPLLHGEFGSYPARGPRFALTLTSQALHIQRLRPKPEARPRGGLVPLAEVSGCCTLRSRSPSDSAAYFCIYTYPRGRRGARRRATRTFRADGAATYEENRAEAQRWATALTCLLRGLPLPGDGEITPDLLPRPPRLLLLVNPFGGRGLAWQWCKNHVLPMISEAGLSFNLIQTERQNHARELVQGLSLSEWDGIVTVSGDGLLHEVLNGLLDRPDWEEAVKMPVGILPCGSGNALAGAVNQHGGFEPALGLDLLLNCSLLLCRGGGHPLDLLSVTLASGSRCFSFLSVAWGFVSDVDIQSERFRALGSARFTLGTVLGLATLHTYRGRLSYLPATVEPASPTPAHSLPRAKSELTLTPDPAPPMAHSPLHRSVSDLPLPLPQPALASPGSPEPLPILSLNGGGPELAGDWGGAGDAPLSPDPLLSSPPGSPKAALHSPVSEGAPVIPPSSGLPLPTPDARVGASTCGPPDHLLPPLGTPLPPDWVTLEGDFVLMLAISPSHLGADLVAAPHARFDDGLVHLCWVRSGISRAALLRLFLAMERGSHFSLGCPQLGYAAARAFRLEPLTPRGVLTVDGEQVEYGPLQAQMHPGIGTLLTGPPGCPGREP
To be noted: at 0.1 µM.

Experiment [3] deals with T1, Sphingosine kinase 2 (Homo sapiens). To be noted: at 1 µM.
In experiment [4] the target is Casein kinase II subunit alpha (Homo sapiens) (UniProt P68400). The conditions noted are these: at 0.1 µM.
Sequence of Casein kinase II subunit alpha (Homo sapiens) (P68400 whole entry, looked up): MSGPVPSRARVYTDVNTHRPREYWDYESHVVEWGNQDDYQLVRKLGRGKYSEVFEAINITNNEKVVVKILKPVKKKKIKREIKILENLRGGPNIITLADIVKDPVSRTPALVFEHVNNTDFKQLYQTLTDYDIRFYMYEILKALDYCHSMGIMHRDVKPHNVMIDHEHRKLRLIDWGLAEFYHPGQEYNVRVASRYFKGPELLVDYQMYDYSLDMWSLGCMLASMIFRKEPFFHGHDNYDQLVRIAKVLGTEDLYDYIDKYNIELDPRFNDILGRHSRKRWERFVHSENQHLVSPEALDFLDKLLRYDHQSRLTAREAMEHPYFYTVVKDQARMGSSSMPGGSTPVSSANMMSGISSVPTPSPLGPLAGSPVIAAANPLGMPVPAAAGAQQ
For experiment [5] the target is unchanged. The conditions noted are these: at 1 µM.
For experiment [6], the target named is T2, Inhibitor of nuclear factor kappa-B kinase subunit alpha (Homo sapiens) (UniProt O15111).
T2 sequence (whole entry): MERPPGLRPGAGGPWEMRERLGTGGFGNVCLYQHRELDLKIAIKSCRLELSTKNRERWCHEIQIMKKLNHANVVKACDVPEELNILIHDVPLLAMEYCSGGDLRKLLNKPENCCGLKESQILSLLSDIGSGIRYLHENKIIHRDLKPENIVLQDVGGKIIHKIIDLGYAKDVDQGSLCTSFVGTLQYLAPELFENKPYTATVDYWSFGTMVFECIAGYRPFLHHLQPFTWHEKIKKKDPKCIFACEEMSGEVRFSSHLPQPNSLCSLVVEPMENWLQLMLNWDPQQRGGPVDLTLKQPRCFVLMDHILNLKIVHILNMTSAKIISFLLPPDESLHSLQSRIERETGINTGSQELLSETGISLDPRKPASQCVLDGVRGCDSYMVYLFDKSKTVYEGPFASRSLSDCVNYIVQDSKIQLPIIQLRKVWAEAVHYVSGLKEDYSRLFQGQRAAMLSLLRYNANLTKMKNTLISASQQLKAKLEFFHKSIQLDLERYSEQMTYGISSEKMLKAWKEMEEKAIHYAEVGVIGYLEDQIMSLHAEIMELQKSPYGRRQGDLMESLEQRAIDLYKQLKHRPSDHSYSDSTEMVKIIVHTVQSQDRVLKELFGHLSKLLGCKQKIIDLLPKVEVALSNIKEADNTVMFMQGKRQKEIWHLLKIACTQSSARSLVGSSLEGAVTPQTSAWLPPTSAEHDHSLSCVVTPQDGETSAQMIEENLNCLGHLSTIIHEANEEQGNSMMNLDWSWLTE
To be noted: at 0.1 µM.

The target in experiment [7] is T2, Inhibitor of nuclear factor kappa-B kinase subunit alpha (Homo sapiens). To be noted: at 1 µM.
Experiment [8] addresses T3, Inhibitor of nuclear factor kappa-B kinase subunit beta (Homo sapiens) (UniProt O14920).
T3 sequence (whole entry): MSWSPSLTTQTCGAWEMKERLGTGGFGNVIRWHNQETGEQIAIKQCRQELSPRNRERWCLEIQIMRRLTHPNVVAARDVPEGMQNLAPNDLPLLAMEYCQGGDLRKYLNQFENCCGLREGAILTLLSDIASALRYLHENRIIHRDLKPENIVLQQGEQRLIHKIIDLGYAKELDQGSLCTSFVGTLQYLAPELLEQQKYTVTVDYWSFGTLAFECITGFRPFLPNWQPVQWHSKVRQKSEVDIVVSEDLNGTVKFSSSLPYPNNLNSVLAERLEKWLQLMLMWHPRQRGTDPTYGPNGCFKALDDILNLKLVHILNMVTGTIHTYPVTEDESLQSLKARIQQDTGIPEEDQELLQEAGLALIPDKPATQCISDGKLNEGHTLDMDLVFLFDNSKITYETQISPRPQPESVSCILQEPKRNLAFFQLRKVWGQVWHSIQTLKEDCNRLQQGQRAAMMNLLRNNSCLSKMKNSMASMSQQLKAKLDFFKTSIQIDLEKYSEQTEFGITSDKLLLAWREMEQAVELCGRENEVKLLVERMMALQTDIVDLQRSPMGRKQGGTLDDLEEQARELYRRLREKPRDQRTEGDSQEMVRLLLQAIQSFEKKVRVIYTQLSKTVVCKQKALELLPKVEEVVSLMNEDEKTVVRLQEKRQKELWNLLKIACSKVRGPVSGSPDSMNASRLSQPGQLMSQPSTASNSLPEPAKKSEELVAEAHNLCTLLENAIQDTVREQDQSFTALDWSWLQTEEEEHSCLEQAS
To be noted: at 0.1 µM.

Experiment [9] concerns the target T3, Inhibitor of nuclear factor kappa-B kinase subunit beta (Homo sapiens). The conditions noted are these: at 1 µM.
The target of experiment [10] is T4, Inhibitor of nuclear factor kappa-B kinase subunit epsilon (Homo sapiens) (UniProt Q14164).
T4 sequence (whole entry): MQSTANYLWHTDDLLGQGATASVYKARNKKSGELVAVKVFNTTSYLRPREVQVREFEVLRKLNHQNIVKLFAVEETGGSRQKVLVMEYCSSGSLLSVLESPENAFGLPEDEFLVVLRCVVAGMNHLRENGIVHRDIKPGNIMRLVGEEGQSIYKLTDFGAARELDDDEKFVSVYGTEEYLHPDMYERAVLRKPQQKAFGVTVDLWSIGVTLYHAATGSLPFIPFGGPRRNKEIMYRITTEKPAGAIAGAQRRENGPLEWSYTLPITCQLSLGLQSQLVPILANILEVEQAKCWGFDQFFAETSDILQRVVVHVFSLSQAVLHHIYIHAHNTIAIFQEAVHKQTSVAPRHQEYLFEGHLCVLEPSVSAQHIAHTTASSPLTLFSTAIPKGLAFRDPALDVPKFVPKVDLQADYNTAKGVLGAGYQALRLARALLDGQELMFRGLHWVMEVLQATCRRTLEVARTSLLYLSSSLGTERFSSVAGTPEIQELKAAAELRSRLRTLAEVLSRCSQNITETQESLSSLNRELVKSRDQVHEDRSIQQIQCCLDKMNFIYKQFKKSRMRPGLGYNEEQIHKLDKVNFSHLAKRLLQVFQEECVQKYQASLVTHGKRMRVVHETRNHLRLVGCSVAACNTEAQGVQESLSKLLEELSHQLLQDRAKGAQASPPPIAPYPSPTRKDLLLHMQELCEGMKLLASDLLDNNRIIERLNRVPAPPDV
To be noted: at 0.1 µM.

Experiment [11] concerns the target T4, Inhibitor of nuclear factor kappa-B kinase subunit epsilon (Homo sapiens). The conditions noted are these: at 1 µM.
Experiment [12] has as its target T5, Serine/threonine-protein kinase Nek1 (Homo sapiens) (UniProt Q96PY6).
T5 sequence (whole entry): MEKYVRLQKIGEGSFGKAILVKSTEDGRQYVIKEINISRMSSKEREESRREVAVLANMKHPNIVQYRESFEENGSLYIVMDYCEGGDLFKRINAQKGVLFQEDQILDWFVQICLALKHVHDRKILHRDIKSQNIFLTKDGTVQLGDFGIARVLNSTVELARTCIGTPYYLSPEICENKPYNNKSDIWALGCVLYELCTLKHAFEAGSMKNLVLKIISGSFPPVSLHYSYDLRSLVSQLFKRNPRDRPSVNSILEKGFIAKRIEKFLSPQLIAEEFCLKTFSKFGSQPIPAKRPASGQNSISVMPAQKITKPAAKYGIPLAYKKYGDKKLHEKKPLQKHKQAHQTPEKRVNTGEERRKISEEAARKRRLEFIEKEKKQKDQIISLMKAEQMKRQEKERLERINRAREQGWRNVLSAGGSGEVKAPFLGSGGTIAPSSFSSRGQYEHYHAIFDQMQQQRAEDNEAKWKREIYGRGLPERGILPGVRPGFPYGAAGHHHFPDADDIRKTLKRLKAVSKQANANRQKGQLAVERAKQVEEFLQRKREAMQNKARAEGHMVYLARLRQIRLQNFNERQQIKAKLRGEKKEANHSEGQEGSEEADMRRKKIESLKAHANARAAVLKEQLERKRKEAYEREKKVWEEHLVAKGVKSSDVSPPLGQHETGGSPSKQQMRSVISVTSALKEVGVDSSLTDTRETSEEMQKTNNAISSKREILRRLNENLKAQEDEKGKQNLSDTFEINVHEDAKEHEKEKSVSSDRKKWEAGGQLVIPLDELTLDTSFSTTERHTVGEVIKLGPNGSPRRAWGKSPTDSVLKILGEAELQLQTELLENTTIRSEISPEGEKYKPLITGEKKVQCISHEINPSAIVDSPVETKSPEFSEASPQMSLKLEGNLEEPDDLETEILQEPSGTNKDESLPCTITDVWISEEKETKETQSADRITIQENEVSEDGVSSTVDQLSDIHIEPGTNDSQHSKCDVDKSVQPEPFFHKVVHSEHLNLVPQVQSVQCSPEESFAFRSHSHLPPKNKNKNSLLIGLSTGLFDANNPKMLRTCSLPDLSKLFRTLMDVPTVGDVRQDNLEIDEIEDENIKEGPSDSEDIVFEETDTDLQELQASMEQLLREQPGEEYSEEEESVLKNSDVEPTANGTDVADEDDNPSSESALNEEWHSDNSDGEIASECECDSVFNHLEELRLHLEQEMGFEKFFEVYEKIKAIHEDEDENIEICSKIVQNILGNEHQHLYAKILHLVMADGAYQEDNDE
The conditions noted are these: at 0.1 µM.

Experiment [13] concerns the target T5, Serine/threonine-protein kinase Nek1 (Homo sapiens). To be noted: at 1 µM.
In experiment [14] the target is T6, Serine/threonine-protein kinase Nek2 (Homo sapiens) (UniProt P51955).
T6 sequence (whole entry): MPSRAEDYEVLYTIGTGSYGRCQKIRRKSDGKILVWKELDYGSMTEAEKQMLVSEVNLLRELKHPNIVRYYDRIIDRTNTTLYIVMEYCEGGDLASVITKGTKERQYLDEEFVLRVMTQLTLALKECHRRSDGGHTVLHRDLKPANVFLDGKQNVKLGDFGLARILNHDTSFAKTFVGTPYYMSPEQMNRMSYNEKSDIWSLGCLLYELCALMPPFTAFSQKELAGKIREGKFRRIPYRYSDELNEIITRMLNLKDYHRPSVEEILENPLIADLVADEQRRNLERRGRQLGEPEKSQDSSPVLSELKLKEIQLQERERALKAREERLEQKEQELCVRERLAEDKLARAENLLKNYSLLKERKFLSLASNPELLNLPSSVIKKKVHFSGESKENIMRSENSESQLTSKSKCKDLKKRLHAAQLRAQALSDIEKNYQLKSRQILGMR
The conditions noted are these: at 0.1 µM.

In experiment [15] the target is T6, Serine/threonine-protein kinase Nek2 (Homo sapiens). The conditions noted are these: at 1 µM.
In experiment [16] the target is Serine/threonine-protein kinase Nek6 (Homo sapiens) (UniProt Q9HC98). To be noted: at 0.1 µM.
Sequence of Serine/threonine-protein kinase Nek6 (Homo sapiens) (Q9HC98 whole entry): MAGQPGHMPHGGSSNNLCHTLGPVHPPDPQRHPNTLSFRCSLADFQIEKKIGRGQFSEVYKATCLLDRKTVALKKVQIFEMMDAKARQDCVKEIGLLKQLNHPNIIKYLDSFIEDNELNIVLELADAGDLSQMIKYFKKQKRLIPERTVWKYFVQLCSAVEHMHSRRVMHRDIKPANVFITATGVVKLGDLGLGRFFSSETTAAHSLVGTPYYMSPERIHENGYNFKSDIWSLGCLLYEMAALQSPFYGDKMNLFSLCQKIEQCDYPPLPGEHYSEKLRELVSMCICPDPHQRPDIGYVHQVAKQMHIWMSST
The target is the same in experiment [17]. The conditions noted are these: at 1 µM.
In experiment [18] the target is Serine/threonine-protein kinase Nek7 (Homo sapiens) (UniProt Q8TDX7). The conditions noted are these: at 1 µM.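 Note: reported values are mean inhibition of NEK7 from the GSK PKIS kinase screening panel.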
Sequence of Serine/threonine-protein kinase Nek7 (Homo sapiens) (Q8TDX7 whole entry, looked up): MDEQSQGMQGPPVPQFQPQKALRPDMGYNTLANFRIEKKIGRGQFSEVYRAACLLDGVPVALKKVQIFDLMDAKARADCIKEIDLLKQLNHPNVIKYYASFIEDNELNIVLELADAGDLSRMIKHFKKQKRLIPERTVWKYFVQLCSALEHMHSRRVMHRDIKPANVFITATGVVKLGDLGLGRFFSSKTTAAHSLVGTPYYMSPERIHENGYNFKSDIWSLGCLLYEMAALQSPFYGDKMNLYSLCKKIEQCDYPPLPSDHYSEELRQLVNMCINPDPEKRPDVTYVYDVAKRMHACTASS
The target of experiment [19] is T7, Serine/threonine-protein kinase Nek9 (Homo sapiens) (UniProt Q8TD19).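 Note: reported value is the mean percent inhibition of NEK9.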
T7 sequence (whole entry): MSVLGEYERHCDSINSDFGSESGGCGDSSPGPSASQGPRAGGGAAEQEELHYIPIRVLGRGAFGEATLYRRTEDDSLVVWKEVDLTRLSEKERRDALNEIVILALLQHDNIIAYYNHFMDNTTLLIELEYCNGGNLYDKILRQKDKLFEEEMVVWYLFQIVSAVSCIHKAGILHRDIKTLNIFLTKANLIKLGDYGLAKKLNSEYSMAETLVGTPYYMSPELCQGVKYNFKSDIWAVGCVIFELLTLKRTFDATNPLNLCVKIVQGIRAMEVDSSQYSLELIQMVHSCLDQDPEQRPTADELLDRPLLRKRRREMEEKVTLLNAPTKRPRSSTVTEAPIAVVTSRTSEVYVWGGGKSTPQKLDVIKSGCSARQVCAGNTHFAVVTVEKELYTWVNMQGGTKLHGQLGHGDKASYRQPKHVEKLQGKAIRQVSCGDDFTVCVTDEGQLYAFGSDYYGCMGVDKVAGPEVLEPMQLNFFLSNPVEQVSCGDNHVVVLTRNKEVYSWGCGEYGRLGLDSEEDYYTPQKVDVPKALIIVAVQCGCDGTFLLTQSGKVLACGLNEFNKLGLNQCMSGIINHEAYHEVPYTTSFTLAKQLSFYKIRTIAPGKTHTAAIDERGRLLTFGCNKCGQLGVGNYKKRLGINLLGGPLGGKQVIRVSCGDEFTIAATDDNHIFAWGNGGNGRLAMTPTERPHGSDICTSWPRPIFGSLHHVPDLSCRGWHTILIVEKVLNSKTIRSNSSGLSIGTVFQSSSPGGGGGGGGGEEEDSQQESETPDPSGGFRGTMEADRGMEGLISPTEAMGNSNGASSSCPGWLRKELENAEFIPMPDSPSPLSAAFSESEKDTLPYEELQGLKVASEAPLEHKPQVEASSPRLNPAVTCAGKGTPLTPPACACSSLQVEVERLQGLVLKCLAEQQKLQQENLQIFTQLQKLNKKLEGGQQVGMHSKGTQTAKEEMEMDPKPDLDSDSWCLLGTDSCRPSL
The conditions noted are these: at 0.1 µM.

Sequence of Sphingosine kinase 1 (Homo sapiens) (Q9NYA1 whole entry): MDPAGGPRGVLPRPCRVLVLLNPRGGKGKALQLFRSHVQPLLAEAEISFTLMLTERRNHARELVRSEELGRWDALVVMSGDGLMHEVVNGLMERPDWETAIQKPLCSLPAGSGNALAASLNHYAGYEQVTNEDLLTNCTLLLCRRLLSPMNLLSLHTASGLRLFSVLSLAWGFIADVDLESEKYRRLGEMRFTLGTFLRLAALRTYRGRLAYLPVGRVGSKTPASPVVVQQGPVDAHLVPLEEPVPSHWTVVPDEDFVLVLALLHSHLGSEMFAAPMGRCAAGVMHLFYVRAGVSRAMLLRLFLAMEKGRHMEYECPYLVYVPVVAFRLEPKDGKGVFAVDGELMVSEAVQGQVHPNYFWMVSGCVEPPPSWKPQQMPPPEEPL

As a reminder, the inhibition is the relative decrease from the control value, in per cent. `c1ccc(Oc2ccc(Nc3ncc(-c4ccccc4)o3)cc2)cc1`: the inhibition in experiment [1] is 0.89%; in experiment [2] it was 3.77%; in [3], -0.07%; in experiment [4] it was 3.77%; in [5], 5.82%; in experiment [6], 5.9%. Further, the inhibition in experiment [7] is -0.96%; in [8], 1.69%; in experiment [9] it was -1.75%; in experiment [10] it was 1.29%; in experiment [11], 3.43%; in [12] it was 0.18%. Moreover, the inhibition in experiment [13] was 1.89%; in experiment [14] it was 1.83%; in experiment [15], 1.51%; in experiment [16], -0.2%; in experiment [17], 0.96%; in experiment [18] it was 1.97%. The inhibition in experiment [19] turned out to be 0.25%.
